According to the supplement of paper PMC10338343:
± gives the standard deviation.

Each sequence was assayed on MILI (PIWIL2) piRISC loaded with L1MC piRNA (26 nt) (assay: pre-steady-state target cleavage rate (min^-1); guide: L1MC piRNA 5'p-UAACUAAAUACUAUGCAAGCUGUAGG; MIWI and MILI are mouse PIWI proteins and EfPiwi is from a freshwater sponge; tags in brackets are library labels; higher = faster piRNA-guided slicing of the target). Conditions: auxiliary factor: 500 nM mouse GTSF1.
Description: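 Cleave-'n-Seq: a library of target RNAs (target site embedded in constant flanks, ACAGCATTCCGCGTTAGTGATATCCG... 5' flank; DNA-blocked outside the site) at 0.1 nM was incubated with 1 nM active mouse MILI or MIWI piRISC (synthetic 5'-monophosphorylated piRNA guide) with or without 500 nM mouse GTSF1 at 33 °C for 1 min to 16 h. Uncleaved targets were sequenced and normalised to non-target controls, and the pooled three trials were fitted to a burst-and-steady-state model to give the pre-steady-state cleavage rate (min^-1; k3 is constrained to at most 1e-4). Sequence is the target site only; target names encode pairing extent (gX:gY) and contiguous / 1-mismatch / 2-mismatch / bulge geometry. Fits with R² ≤ 0 are excluded.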

Q: With UCCUGGAACUCGUUGCAUAGUAUUUAGUUA as the sequence, how does the “pre-steady-state target cleavage rate” value read?
A: The value was 0.154 ± 0.018.

Q: Which “pre-steady-state target cleavage rate” value does the source give for UCCUCCUACAGCAUGCAUAGUAUUUACUUA here?
A: The value was 0.16 ± 0.022.

Q: For UCCUGGAUGUGCUUGCAUAGUAUUUUGAAA, which “pre-steady-state target cleavage rate” value is on record?
A: Its value is 0.00858 ± 0.0064.

Q: How did the “pre-steady-state target cleavage rate” value turn out when UCCUGGUACUGCUUGCAUAGUAUUUUCAAA was run?
A: Its value is 0.0112 ± 0.0064.

Q: How did the “pre-steady-state target cleavage rate” value turn out when UCCUGCUAGAGCUUGCAUAGUAUUUACAAA was run?
A: The value was 0.146 ± 0.039.

Q: Which “pre-steady-state target cleavage rate” value does the source give for UCCUGGAUGUCGUUGCACAGUAUUUAGUUA here?
A: Its value is 0.0899 ± 0.011.

Q: How did the “pre-steady-state target cleavage rate” value turn out when UCCUGGAUCAGCUUGCUAAGUAUUUACAAA was run?
A: Its value is 0.0261 ± 0.0085.

Q: For UCCUGGAUCAGCAUGCAUAGUAUUUAGAUA, which “pre-steady-state target cleavage rate” value is on record?
A: The value was 0.149 ± 0.017.

Q: UCCUGCUACAGCUCGCAUAGUAUUUAGUUA was tested. Which “pre-steady-state target cleavage rate” value did it give?
A: The value was 0.264 ± 0.015.

Q: For UCCUGGAUGUCGAUGCAUUGUAUUUAGUUA, which “pre-steady-state target cleavage rate” value is on record?
A: The value was 0.0091 ± 0.0037.

Q: With UCCUGCUACAGCUUGCAAAGUAUUUACUUA as the sequence, how does the “pre-steady-state target cleavage rate” value read?
A: The value was 0.0653 ± 0.0078.

Q: Which “pre-steady-state target cleavage rate” value does the source give for UCCUGGAUGUCGAUGCAUAGUAUUUAGUAA here?
A: The value was 0.108 ± 0.015.

Q: How did the “pre-steady-state target cleavage rate” value turn out when UCCUGGAACAGCUUGCAUAGUAUAUUGUUA was run?
A: The value was 0.153 ± 0.029.

Q: How did the “pre-steady-state target cleavage rate” value turn out when UCCUGGAUGUCCUUGCAAAGUAUUAAGUUA was run?
A: The value was 0.0398 ± 0.0098.

Q: For UCCUGGUAAAGCUUGCAUAGUAUUUAGUUA, which “pre-steady-state target cleavage rate” value is on record?
A: Its value is 0.183 ± 0.017.

Q: For UCCUGGAUCAGCUUGCAUAGUAUUUAGGUUA, which “pre-steady-state target cleavage rate” value is on record?
A: Its value is 0.271 ± 0.027.

Q: How did the “pre-steady-state target cleavage rate” value turn out when UCCUGGAUCAUGCUUGCAUAGUAUUUAGUUA was run?
A: The value was 0.18 ± 0.019.

Q: UCCUGGAUGUCGUUGCAAAGUAUUUAGUUA was tested. Which “pre-steady-state target cleavage rate” value did it give?
A: The value was 0.0181 ± 0.0047.

Q: With UCCUGGAUCAGCUUGCAUUGUAUUUAGUUA as the sequence, how does the “pre-steady-state target cleavage rate” value read?
A: The value was 0.179 ± 0.013.

Q: Which “pre-steady-state target cleavage rate” value does the source give for UCCUGGAUGUCCUUGCAUUGUAUUUAGAUA here?
A: The value was 0.0401 ± 0.011.

Q: Which “pre-steady-state target cleavage rate” value does the source give for UCCUGGAUGUGCUUGCAUUGUUUUUAGUUA here?
A: Its value is 0.00733 ± 0.005.

Q: Which “pre-steady-state target cleavage rate” value does the source give for UCCUGGUACAGCUUGCAUUGUAUUUAGAUA here?
A: The value was 0.0565 ± 0.016.

Q: UCCUCCUACAGCAAGCAUAGUAUUUACAAA was tested. Which “pre-steady-state target cleavage rate” value did it give?
A: Its value is 0.172 ± 0.032.

Q: For UCCUGGAACAGCUUGCAUAGUAAUUUCAAA, which “pre-steady-state target cleavage rate” value is on record?
A: Its value is 0.0786 ± 0.026.

Q: With UCCUGGAUGUCCAUGCAUAGUAUUUAGUUA as the sequence, how does the “pre-steady-state target cleavage rate” value read?
A: The value was 0.0603 ± 0.016.

Q: How did the “pre-steady-state target cleavage rate” value turn out when UCCUGGAUCAGGUUGCAUACUAUUUAGUUA was run?
A: Its value is 0.0436 ± 0.0082.

Same assay, conditions: auxiliary factor: none (no GTSF1)

Q: For UCCUGGAACUCGUUGCAUAGUAUUUAGUUA, which “pre-steady-state target cleavage rate” value is on record?
A: The value was 0.00417 ± 0.0024.

Q: How did the “pre-steady-state target cleavage rate” value turn out when UCCUCCUACAGCAUGCAUAGUAUUUACUUA was run?
A: Its value is 0.00307 ± 0.0026.

Q: UCCUGGAUGUCGUUGCACAGUAUUUAGUUA was tested. Which “pre-steady-state target cleavage rate” value did it give?
A: The value was 0.00642 ± 0.0028.

Q: For UCCUGCUACAGCUCGCAUAGUAUUUAGUUA, which “pre-steady-state target cleavage rate” value is on record?
A: The value was 0.00757 ± 0.0027.

Q: How did the “pre-steady-state target cleavage rate” value turn out when UCCUGGAUGUCGAUGCAUAGUAUUUAGUAA was run?
A: The value was 0.00268 ± 0.0024.

Q: With UCCUGGAUGUCCUUGCAAAGUAUUAAGUUA as the sequence, how does the “pre-steady-state target cleavage rate” value read?
A: Its value is 0.00691 ± 0.0023.

Q: For UCCUGGUAAAGCUUGCAUAGUAUUUAGUUA, which “pre-steady-state target cleavage rate” value is on record?
A: Its value is 0.00996 ± 0.0023.

Q: How did the “pre-steady-state target cleavage rate” value turn out when UCCUGGAUCAGCUUGCAUAGUAUUUAGGUUA was run?
A: The value was 0.00531 ± 0.0025.

Q: UCCUGGAUCAUGCUUGCAUAGUAUUUAGUUA was tested. Which “pre-steady-state target cleavage rate” value did it give?
A: The value was 0.00983 ± 0.0024.

Q: UCCUGGAUGUCGUUGCAAAGUAUUUAGUUA was tested. Which “pre-steady-state target cleavage rate” value did it give?
A: Its value is 0.00739 ± 0.0022.

Q: Which “pre-steady-state target cleavage rate” value does the source give for UCCUGGAUCAGCUUGCAUUGUAUUUAGUUA here?
A: The value was 0.00955 ± 0.0024.

Q: Which “pre-steady-state target cleavage rate” value does the source give for UCCUGGAUGUGCUUGCAUUGUUUUUAGUUA here?
A: Its value is 0.00335 ± 0.0032.

Q: With UCCUGGAUGUCCAUGCAUAGUAUUUAGUUA as the sequence, how does the “pre-steady-state target cleavage rate” value read?
A: The value was 0.00432 ± 0.0026.

Q: With UCCUGGAUCAGGUUGCAUACUAUUUAGUUA as the sequence, how does the “pre-steady-state target cleavage rate” value read?
A: Its value is 0.00331 ± 0.0025.
